Consider four molecules from PubChem BioAssay (EPA / NIEHS).

Active and inactive are the calls of the source. The calls were made as follows: active = hit-call score of the fitted dose curve at least 0.9, where 1 is the maximum; inactive = score below 0.9.

Settings in all cases: mRNA level, 48 h; actives raise or lower the signal
Read-out in test [1]: Cytochrome P450 7A1 (Homo sapiens) (UniProt P22680)
Put plainly: LTEA_HepaRG_CYP7A1: Life Technologies and Expression Analysis (LTEA) Assay for Cytochrome P450 7A1 (CYP7A1) using HepaRG (AID 2283496). The essentials:
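HepaRG cells plated 48 h, then switched to serum-free induction medium and exposed in duplicate for 48 h to 8-point half-log series from 100 uM in 0.5% DMSO. CYP7A1 mRNA by qRT-PCR (TaqMan), normalized to ACTB/GAPDH/POLR2A; bidirectional fit versus DMSO.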

Read-out in test [2]: Glutathione S-Transferase (GSTA2), GSTA2 (gene 2939)
Put plainly: LTEA_HepaRG_GSTA2: Life Technologies and Expression Analysis (LTEA) Assay for Glutathione S-Transferase (GSTA2) using HepaRG (AID 2283497). The essentials: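 Differentiated human HepaRG cells were exposed in duplicate for 48 h in serum-free induction medium, 8 points from 100 uM top in half-log steps, 0.5% DMSO. GSTA2 mRNA was measured by TaqMan qRT-PCR, normalized to ACTB, GAPDH and POLR2A; bidirectional fit versus DMSO.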

Read-out in test [3]: Glutamate-cysteine ligase catalytic (GCLC), GCLC (gene 2729)
The experiment in a line: LTEA_HepaRG_GCLC: Life Technologies and Expression Analysis (LTEA) Assay for Glutamate-cysteine ligase catalytic (GCLC) using HepaRG (AID 2283498). The essentials: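 Differentiated HepaRG cells exposed 48 h in serum-free induction medium, eight-point half-log series topping at 100 uM in 0.5% DMSO, duplicates. GCLC mRNA by qRT-PCR normalized to ACTB, GAPDH and POLR2A, fitted bidirectionally versus DMSO.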

Read-out in test [4]: growth arrest and DNA damage 45 (GADD45G), GADD45G (gene 10912)
The experiment in a line: LTEA_HepaRG_GADD45G: Life Technologies and Expression Analysis (LTEA) Assay for growth arrest and DNA damage 45 (GADD45G) using HepaRG (AID 2283499). The method, boiled down:
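Human hepatic HepaRG line treated 48 h with chemicals (eight concentrations, half-log steps from 100 uM); transcript induction or repression of GADD45G scored by qRT-PCR versus DMSO vehicle.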

Read-out in test [5]: Glutathione S-transferase M3 (GSTM3), GSTM3 (gene 2947)
Put plainly: LTEA_HepaRG_GSTM3: Life Technologies and Expression Analysis (LTEA) Assay for Glutathione S-transferase M3 (GSTM3) using HepaRG (AID 2283501). The method, boiled down: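 Changes in GSTM3 expression, an oxidative-stress marker, were scored by bidirectional curve fitting against 0.5% DMSO vehicle. Human HepaRG cultures received chemicals for 48 h in duplicate, highest concentration 100 uM with half-log dilutions.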

Read-out in test [6]: Heat shock 70 kDa protein 1 (HSPA1A), gene 3303
The experiment in a line: LTEA_HepaRG_HSPA1A: Life Technologies and Expression Analysis (LTEA) Assay for Heat shock 70 kDa protein 1 (HSPA1A) using HepaRG (AID 2283502). The method, boiled down: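 Human HepaRG cells in serum-free induction medium were exposed in duplicate for 48 h to 8 half-log concentrations, highest 100 uM, in 0.5% DMSO. HSPA1A mRNA read by TaqMan qRT-PCR, normalized to ACTB, GAPDH, POLR2A, fitted bidirectionally against DMSO.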

Read-out in test [7]: Hypoxia-inducible factor 1-alpha (Homo sapiens) (UniProt Q16665)
The experiment in a line: LTEA_HepaRG_HIF1A: Life Technologies and Expression Analysis (LTEA) Assay for Hypoxia-inducible factor 1 (HIF1A) Trancription factor using HepaRG (AID 2283503). The method, boiled down: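 Differentiated HepaRG cells in serum-free induction medium exposed 48 h, in duplicate, to 8-point half-log series from 100 uM in 0.5% DMSO. HIF1A mRNA measured by TaqMan qRT-PCR, normalized to ACTB/GAPDH/POLR2A, fitted bidirectionally versus DMSO.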

Read-out in test [8]: 3-Hydroxy-3-Methylglutaryl-CoA Synthase 2 (HMGCS2), HMGCS2 (gene 3158)
Put plainly: LTEA_HepaRG_HMGCS2: Life Technologies and Expression Analysis (LTEA) Assay for 3-Hydroxy-3-Methylglutaryl-CoA Synthase 2 (HMGCS2) using HepaRG (AID 2283504). The method, boiled down: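 Expression of HMGCS2 in human HepaRG liver cells is measured by qRT-PCR 48 h after dosing (highest 100 uM, half-log series, 0.5% DMSO). Values come from bidirectional concentration-response fitting with DMSO as baseline.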

Read-out in another test: HGF (gene 3082)
Put plainly: LTEA_HepaRG_HGF: Life Technologies and Expression Analysis (LTEA) Assay for Hepatocyte Growth Facto (HGF) using HepaRG (AID 2283505). The essentials: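 Gain or loss of HGF mRNA in human HepaRG liver cells after 48 h chemical exposure; eight concentrations up to 100 uM with 0.5% DMSO vehicle, quantified by TaqMan qRT-PCR.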

Read-out in test [9]: Insulin Like Growth Factor 1 (IGF1), IGF1 (gene 3479)
Put plainly: LTEA_HepaRG_IGF1: Life Technologies and Expression Analysis (LTEA) Assay for Insulin Like Growth Factor 1 (IGF1) using HepaRG (AID 2283506). The method, boiled down: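 Differentiated HepaRG cells in serum-free induction medium, exposed 48 h in duplicate to 8 half-log concentrations up to 100 uM in 0.5% DMSO. IGF1 mRNA by Fluidigm qRT-PCR, normalised to ACTB, GAPDH and POLR2A.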

Read-out in test [10]: Intercellular Adhesion Molecule 1 (ICAM1), ICAM1 (gene 3383)
The experiment in a line: LTEA_HepaRG_ICAM1: Life Technologies and Expression Analysis (LTEA) Assay for Intercellular Adhesion Molecule 1 (ICAM1) using HepaRG (AID 2283507). The method, boiled down:
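Gain or loss of transcript in HepaRG hepatic cells is quantified by qRT-PCR after 48 h chemical exposure (up to 100 uM, half-log steps), with DMSO as baseline.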

Read-out in test [11]: Insulin-like growth factor-binding protein 1 (IGFBP1), IGFBP1 (gene 3484)
Put plainly: LTEA_HepaRG_IGFBP1: Life Technologies and Expression Analysis (LTEA) Assay for Insulin-like growth factor-binding protein 1 (IGFBP1) using HepaRG (AID 2283508). The essentials:
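mRNA induction or loss was quantified by qRT-PCR after 48 h chemical exposure of human HepaRG cells, with 0.5% DMSO as vehicle and baseline. Concentration-response over eight points up to 100 uM.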

Read-out in test [12]: Interleukin 6 (IL6), IL6 (gene 3569)
The experiment in a line: LTEA_HepaRG_IL6: Life Technologies and Expression Analysis (LTEA) Assay for Interleukin 6 (IL6) using HepaRG (AID 2283509). The method, boiled down:
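HepaRG cells exposed in duplicate for 48 h to eight half-log concentrations, top 100 uM, in 0.5% DMSO serum-free induction medium. mRNA measured by qRT-PCR, normalized to ACTB, GAPDH and POLR2A. Bidirectional fit versus DMSO.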

Read-out in test [13]: Interleukin 6 Receptor (IL6R), IL6R (gene 3570)
Put plainly: LTEA_HepaRG_IL6R: Life Technologies and Expression Analysis (LTEA) Assay for Interleukin 6 Receptor (IL6R) using HepaRG (AID 2283510). The essentials: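 Differentiated HepaRG cells, plated 48 h, then exposed in duplicate for 48 h in serum-free induction medium to 8 half-log concentrations (top 100 uM, 0.5% DMSO). IL6R mRNA measured by TaqMan qRT-PCR, normalized to ACTB/GAPDH/POLR2A; bidirectional fit vs DMSO.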

Read-out in test [14]: Potassium channel subfamily K member 1 (KCNK1), KCNK1 (gene 3775)
The experiment in a line: LTEA_HepaRG_KCNK1: Life Technologies and Expression Analysis (LTEA) Assay for Potassium channel subfamily K member 1 (KCNK1) using HepaRG (AID 2283511). The essentials: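 Differentiated HepaRG cells, 48 h exposure in serum-free induction medium with 0.5% DMSO; 8 concentrations, half-log from 100 uM, duplicate. KCNK1 mRNA by qRT-PCR, normalized to ACTB, GAPDH, POLR2A; bidirectional fit vs DMSO.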

Read-out in test [15]: Keratin 19 (KRT19), KRT19 (gene 3880)
The experiment in a line: LTEA_HepaRG_KRT19: Life Technologies and Expression Analysis (LTEA) Assay for Keratin 19 (KRT19) using HepaRG (AID 2283512). The essentials: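 Gene-expression endpoint in the human liver line HepaRG after 48 h exposure to up to 100 uM test chemical with 0.5% DMSO vehicle; KRT19 mRNA by qRT-PCR, analyzed bidirectionally versus DMSO.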

Read-out in test [16]: JUN Transcription Factor, JUN (gene 3725)
Put plainly: LTEA_HepaRG_JUN: Life Technologies and Expression Analysis (LTEA) Assay for JUN Transcription Factor using HepaRG (AID 2283513). The essentials: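 HepaRG cells, 48 h post-plating, exposed 48 h in serum-free induction medium to 8-point half-log series (top 100 uM, 0.5% DMSO), duplicate; mRNA by qRT-PCR (TaqMan, Fluidigm), normalized to ACTB/GAPDH/POLR2A; bidirectional fit vs DMSO.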

Read-out in test [17]: Lipase C (LIPC), LIPC (gene 3990)
Put plainly: LTEA_HepaRG_LIPC: Life Technologies and Expression Analysis (LTEA) Assay for Lipase C (LIPC) using HepaRG (AID 2283514). The method, boiled down:
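HepaRG cells, 48 h after plating, treated in duplicate for 48 h in serum-free induction medium over 8 half-log concentrations from 100 uM, 0.5% DMSO. LIPC mRNA by TaqMan qRT-PCR normalized to ACTB/GAPDH/POLR2A; bidirectional fit versus DMSO.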

Read-out in test [18]: Lipoprotein lipase (LPL), LPL (gene 4023)
The experiment in a line: LTEA_HepaRG_LPL: Life Technologies and Expression Analysis (LTEA) Assay for Lipoprotein lipase (LPL) using HepaRG (AID 2283515). The method, boiled down: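 Differentiated HepaRG cells, plated 48 h, then exposed 48 h in serum-free induction medium to 8 concentrations (top 100 uM, half-log steps) in 0.5% DMSO, duplicate. LPL mRNA measured by qRT-PCR, normalized to ACTB, GAPDH and POLR2A.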

Read-out in test [19]: Glutamate-cysteine ligase regulatory (GCLM), GCLM (gene 2730)
Put plainly: LTEA_HepaRG_GCLM: Life Technologies and Expression Analysis (LTEA) Assay for Glutamate-cysteine ligase regulatory (GCLM) using HepaRG (AID 2283500). The essentials:
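Differentiated HepaRG cells exposed 48 h in serum-free induction medium to eight half-log concentrations up to 100 uM (0.5% DMSO). GCLM mRNA by TaqMan qRT-PCR, normalized to ACTB, GAPDH and POLR2A; bidirectional fit versus DMSO.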

Chain of Hypoxia-inducible factor 1-alpha (Homo sapiens) (Q16665 whole entry, looked up): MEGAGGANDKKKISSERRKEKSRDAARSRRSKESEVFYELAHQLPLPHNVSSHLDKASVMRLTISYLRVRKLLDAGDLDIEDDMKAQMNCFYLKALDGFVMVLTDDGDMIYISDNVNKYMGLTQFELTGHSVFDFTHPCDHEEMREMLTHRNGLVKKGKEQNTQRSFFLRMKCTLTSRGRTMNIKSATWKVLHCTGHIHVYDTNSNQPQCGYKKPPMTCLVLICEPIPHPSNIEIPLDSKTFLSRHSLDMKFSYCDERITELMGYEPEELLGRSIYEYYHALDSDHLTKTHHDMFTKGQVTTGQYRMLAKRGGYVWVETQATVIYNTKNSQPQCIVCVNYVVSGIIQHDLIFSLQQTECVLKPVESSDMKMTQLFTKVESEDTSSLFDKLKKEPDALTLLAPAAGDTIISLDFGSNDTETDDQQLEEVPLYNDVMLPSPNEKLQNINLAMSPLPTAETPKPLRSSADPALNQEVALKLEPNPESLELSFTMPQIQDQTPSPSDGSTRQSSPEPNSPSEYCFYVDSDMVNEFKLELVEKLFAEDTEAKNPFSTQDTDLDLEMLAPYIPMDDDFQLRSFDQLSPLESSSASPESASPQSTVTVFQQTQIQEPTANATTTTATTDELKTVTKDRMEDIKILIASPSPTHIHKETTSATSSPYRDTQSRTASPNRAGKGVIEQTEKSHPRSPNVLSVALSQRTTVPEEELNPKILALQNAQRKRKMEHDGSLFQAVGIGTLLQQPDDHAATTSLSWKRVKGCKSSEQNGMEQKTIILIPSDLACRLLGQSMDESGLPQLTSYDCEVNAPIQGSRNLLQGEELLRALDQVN

For the molecule `C#C[C@]1(O)CC[C@H]2[C@@H]3CCc4cc(O)ccc4[C@H]3CC[C@@]21C`, the molecule was classed as inactive in test [1], in test [2], in test [3], in test [4], in test [5] and in test [6]. In addition, the call (in test [7]; in test [8]; in the test with HGF (gene 3082); in test [9]; in [10]; in test [11]) was inactive. Besides, the result in [12], in test [13], in [14], in [15], in test [16] and in [17] was inactive. Also, the result in test [18] was inactive.
Turning to `C=C(C)C(N)=O`, the call in test [1], in [2], in test [3], in test [4], in test [19] and in test [5] was inactive. The result (in test [6]; in test [7]; in test [8]; with HGF (gene 3082); in test [9]; in [10]) was inactive. Also, the call in [11], in test [12], in test [13], in test [14], in [15] and in test [16] was inactive. Also, the result in test [17] and in [18] was inactive.
As to `COC(=O)c1ccc(C(=O)OC)cc1`, the outcome in test [1], in test [2], in [3], in [4], in test [19] and in test [5] was inactive. In addition, the molecule was called inactive (in test [6]; in test [7]; in test [8]; with HGF (gene 3082); in test [9]; in test [10]). Further, the molecule was classed as inactive in test [11], in test [12], in test [13], in [14], in test [15] and in [16]. In addition, the molecule was called inactive in test [17] and in [18].
On to `O=C(c1ccc(OCCN2CCCCC2)cc1)c1c(-c2ccc(O)cc2)sc2cc(O)ccc12`, for which the molecule was called inactive (in test [1]; in test [3]; in test [4]; in test [19]; in test [5]; in the test with HGF (gene 3082)). Further, the call in test [13], in [14], in test [15] and in test [17] was inactive. Also, the concentration at half-maximal activity (AC50) in test [2] was 69.1 µM (active); in test [6] it was 88.1 µM (active); in test [8], 3.14 µM (active); in [9], 78.3 µM (active); in test [10], 71 µM (active); in [11], 75.6 µM (active). Moreover, the concentration at half-maximal activity (AC50) in [12] was 75.9 µM (active); in [16] it was 82.6 µM (active); in test [18], 80.4 µM (active).

For orientation: AC50 means the concentration giving half of the maximal activity seen.
